Only some compounds are listed: those with a hit (about 2.9% of all), similar ones and a draw of the others.
PAFAH1B3 inh: inhibitors of human PAFAH1B3; AID 492972; recombinant PAFAH1B3, FP-rhodamine probe, fluorescence polarization; 340,000 tested, 0.28% active; inhibition, % at 3.39 µM; Q15102;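 active means inhibition above the screen-wide average of all tested compounds plus 3 SD, cut at about 25% in these data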;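 further: 0% = enzyme with DMSO only and 100% = wells lacking PAFAH1B3 protein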
Target sequence (Q15102 whole entry, looked up): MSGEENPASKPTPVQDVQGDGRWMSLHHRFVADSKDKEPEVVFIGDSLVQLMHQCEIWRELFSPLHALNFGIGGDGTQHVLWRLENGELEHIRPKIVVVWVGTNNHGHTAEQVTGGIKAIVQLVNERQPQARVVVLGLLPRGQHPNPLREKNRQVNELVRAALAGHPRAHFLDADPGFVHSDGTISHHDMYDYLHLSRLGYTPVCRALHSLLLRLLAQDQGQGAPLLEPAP
PAFAH2 inh: inhibitors of human PAFAH2 | Q99487 | recombinant PAFAH2, FP-rhodamine activity probe, fluorescence polarization | inhibition, % at 3.39 µM | 340,000 tested, 0.99% active | AID 492956;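 active means inhibition above the mean over all tested compounds plus 3 SD, cut at about 30% in these data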;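 further: inhibitors block probe labeling of enzyme so polarization drops; 0% = enzyme with DMSO and 100% = wells lacking PAFAH2 protein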
pPAFAH inh: inhibitors of human plasma PAF acetylhydrolase (pPAFAH). Q13093. recombinant pPAFAH, FP-rhodamine probe fluorescence polarization. inhibition, % at 3.39 µM. 330,000 tested, 1.5% active;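 active means inhibition above the mean inhibition across the screen plus 3 SD, cut at about 25% in these data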;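 further: inhibitors block binding of the rhodamine activity-based probe so polarization drops; 0% = enzyme with DMSO and 100% = wells lacking pPAFAH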
PME-1 primary: blocks human protein phosphatase methylesterase 1. recombinant PME-1, FP-Rh probe fluorescence polarization. inhibition, % at 5.9 µM. 320,000 tested, 0.53% active;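 active means inhibition above the campaign mean of all compounds plus 3 SD, cut at about 26% in these data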;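 further: competitive labeling of PME-1 active site by serine hydrolase directed probe; 0% = PME-1 with DMSO and 100% = wells lacking PME-1 enzyme; inhibitors block probe labeling so polarization falls and inhibition rises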
PAFAH1B2 inh: blocks human PAF acetylhydrolase 1b catalytic subunit 2 | P68402 | recombinant PAFAH1B2, FP-rhodamine activity probe, fluorescence polarization | inhibition, % at 3.39 µM | 340,000 tested, 1.2% active;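 active means inhibition above the mean of all tested compounds plus 3 SD, cut at about 24% in these data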;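 further: 0% = enzyme with DMSO and 100% = wells lacking PAFAH1B2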
Target sequence (P68402 whole entry, looked up): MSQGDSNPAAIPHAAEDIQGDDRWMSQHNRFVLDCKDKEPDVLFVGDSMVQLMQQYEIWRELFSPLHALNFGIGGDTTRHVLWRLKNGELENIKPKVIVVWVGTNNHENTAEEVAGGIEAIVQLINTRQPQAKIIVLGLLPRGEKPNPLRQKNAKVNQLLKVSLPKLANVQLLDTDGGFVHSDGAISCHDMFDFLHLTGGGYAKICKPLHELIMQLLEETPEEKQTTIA
Fam108B inh: blocks mouse Fam108B hydrolase in RBBP9 counter-screen | recombinant Fam108B, FP-Rh probe fluorescence polarization | inhibition, % at 9.51 µM | 300,000 tested, 0.33% active | AID 1947;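 active means inhibition above the screen mean inhibition plus 3 SD, computed separately per campaign, cut at about 18% in these data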;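 further: inhibitors lower polarization as less probe binds the enzyme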
Active calls of the source: *; . = no result given.

SMILES | PAFAH1B3 inh | PAFAH2 inh | pPAFAH inh | PME-1 primary | PAFAH1B2 inh | Fam108B inh
C=C(C)COc1ccc2c(C)c(CCC(=O)N3C[C@H]4C[C@@H](C3)c3cccc(=O)n3C4)c(=O)oc2c1 | 4 | -1 | 25* | -1 | 7 | 0
Cc1cccc[n+]1C1C(c2ccccc2)C(C#N)=C(C(=C=[N-])C#N)NC1(O)C1CC1 (stereo not drawn) | 21 | 30* | 29* | -13 | 16 | 8
Nc1ccc(C(=O)O)cc1[N+](=O)[O-] | 9 | 3 | -2 | -1 | 3 | -6
O=C(CCCN1C(=O)/C(=C/c2cccs2)SC1=S)Nc1ccccc1O | 3 | -2 | -5 | -21 | 1 | -3
CC(=O)Nc1ccc2nc3c(=O)n(C)c(=O)n(C)c3nc2c1 | 16 | 5 | 30* | 0 | 8 | 8
O=C(N/N=C/c1cc(Br)c(O)c(Br)c1)c1cc2c(ccc3ccccc32)o1 | 43* | 29 | . | . | 49* | .
CCC(=O)N(C)CCc1cc2c(c(OC)c1/C=N/NS(=O)(=O)c1ccc(C)cc1)OCO2 | 6 | 2 | 6 | 0 | 3 | -5
CCOC(=O)C1CCN(c2cc3c(cc2NC(=O)c2ccccc2OCC)n(C)c(=O)n3C)CC1 | 5 | 13 | 31* | 12 | 7 | 3
O=C(Cc1ccc(Cl)cc1)NNC1CC(=O)N(c2ccc3ccccc3c2)C1=O (stereo not drawn) | 5 | -1 | 5 | 0 | 25* | -7
O=C(NCCN1CCOCC1)c1c(O)nc2sccn2c1=O | 1 | 6 | 1 | 2 | 5 | 4
O=C(Cn1nc(Cc2cccnc2)c2ccccc2c1=O)Nc1cc(F)ccc1F | 4 | 2 | 1 | 0 | 5 | -1
CCC1C/C(=C\c2cc(OC)c(OC)cc2OC)C(=O)/C(=C/c2cc(OC)c(OC)cc2OC)C1 (stereo not drawn) | 5 | 6 | 15 | 10 | 2 | 5
N#CCCn1cc(/C=C/C(=O)O)c(-c2ccc(F)cc2)n1 | -2 | 1 | -6 | 6 | 1 | 4
COc1ccccc1C(=O)OCC(=O)Nc1ccccc1OC(F)F | 6 | 5 | 4 | 4 | -1 | 2
N#CC12COC3(CCCCC3C1(C#N)C#N)OC2=N (stereo not drawn) | 35* | 38* | 5 | 12 | 20 | -3
O=C(Nc1ncnc2c1CCC2)C12CC3CC(CC(C3)C1)C2 | -4 | 4 | 0 | -5 | 8 | 6
O=C(COC(=O)c1cccnc1Cl)c1cccc(Cl)c1 | 5 | 5 | 8 | -5 | 5 | 4
CCN(CC)CCCN1C(=O)C(=O)/C(=C(/O)c2cc(C)ccc2C)C1c1cccnc1 (stereo not drawn) | 10 | -5 | 5 | -1 | 0 | 0
O=C(N/N=C/c1c[nH]c2ccccc12)c1cc(-c2ccc(-c3ccccc3)cc2)n[nH]1 | -5 | -34 | 0 | -14 | -1 | 13
O=C(CSc1ccc(F)cc1)Nc1ccccc1N1CCOCC1 | 13 | 1 | 1 | 0 | 26* | 2
Cc1nn(-c2ccc(F)cc2)c2sc(C(=O)N3CCCCCC3)cc12 | 5 | 0 | 4 | 2 | 0 | 2
CC(Nc1n[nH]c(=O)[nH]c1=O)C(=O)N/N=C/c1cccs1 (stereo not drawn) | 3 | -12 | -5 | 0 | 1 | 0
CCN(CC1CCCO1)C(=O)CCc1nnc(Cc2ccc3c(c2)OCO3)o1 (stereo not drawn) | -3 | -3 | 3 | -6 | 1 | 0
Cc1cccc(C)c1NC(=O)COC(=O)C1C2CC3OC(=O)C1C3C2 (stereo not drawn) | 5 | 16 | -2 | 1 | 1 | -1
O=C(COC(=O)Cc1ccc(F)cc1)NC1CCCCCC1 | 3 | 20 | . | . | 5 | .
SMILES | PAFAH1B3 inh | PAFAH2 inh | pPAFAH inh | PME-1 primary | PAFAH1B2 inh | Fam108B inh
CCOc1ccccc1C(=O)N[C@H](C(=O)OCc1csc(CC(=O)Nc2ccc(C)cc2)n1)C(C)C | 3 | 8 | 33* | . | 0 | .
CC(C)c1ccc(C(C)NCCS(=O)(=O)c2ccc(Cl)cc2)cc1 (stereo not drawn) | 6 | 5 | 1 | -7 | 34* | 3
O=C(N/N=C/c1c(Cl)[nH]c2ccccc12)c1ccc2c(c1)OCCO2 | . | . | 23 | 29* | . | 5
CCOc1cc(C=O)ccc1OCCSc1ccc(Cl)cc1 | -1 | -2 | 13 | -2 | 54* | 0
O=c1[nH]c(CSc2nc3ccccc3s2)nc2ccccc12 | 3 | -1 | -1 | -2 | 31* | 0
O=C(CCCN1C(=O)/C(=C\c2cccs2)SC1=S)Nc1ccc(O)cc1C(=O)O | 5 | 13 | 25* | 3 | 44* | 4
